Sampled rows, rich in hits. Any-hit rate of the full collection: about 4%.
Peg3 prom inh = Peg3 promoter activity inhibition | 360,000 tested, 1.7% active | inhibition, % at 20 µM | HeLa PEG-Prom luciferase reporter, luminescence, overnight;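 active means inhibition of at least 50% at 20 µM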
HIF-2a block = inhibitors of HIF-2a. 786-0 RCC cells HIF-2a reporter, luciferase luminescence, overnight. inhibition, % at 18.8 µM. 360,000 tested, 0.72% active;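 active means inhibition of the luminescence signal of 40% or more relative to plate controls, in a single-dose primary screen at 18.75 µM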
CF NFkB inh = blocks PAF-induced NF-kB reporter in cystic fibrosis cells; KKLEB NF-kB-GFP reporter, GFP fluorescence overnight; inhibition, % at 5 µM; 360,000 tested, 0.86% active;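 active means at least 50% inhibition at 5 µM, scaled per plate between neutral and stimulator controls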;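 further: PAF is a Pseudomonas aeruginosa culture filtrate used as stimulus; plate controls were PAF-stimulated DMSO wells for no effect and unstimulated DMSO wells for full effect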
KKLEB cytotox = reduces viability of KKLEB cystic fibrosis airway cells; activity change (cytotoxicity), % at 5 µM; KKLEB CF airway cells viability, ATPlite luminescence, overnight; hits give low values; cells stimulated with P. aeruginosa culture filtrate; 360,000 tested, 0.36% active; AID 602141;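 active means corrected activity change at or below -50% at 5 µM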
TWEAK Fn14 block = inhibitors of TWEAK-Fn14 interaction signaling; TWEAK-stimulated Fn14 reporter cells, luciferase luminescence, 8 h; inhibition, % at 10 µM; 360,000 tested, 2% active; AID 1159606; in the data active means inhibition above about 50%
TROY signal inh = TROY signaling inhibition. Q293 LMP1-TROYcd NF-kB luciferase reporter, 4 h. inhibition, % at 10 µM. 360,000 tested, 0.98% active;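 active means compounds whose plate-normalised and pattern-corrected inhibition of the luciferase reporter signal at the single screening dose is 50% or more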
Numbers without * were called inactive; . = no result given.

SMILES	Peg3 prom inh	HIF-2a block	CF NFkB inh	KKLEB cytotox	TWEAK Fn14 block	TROY signal inh
COc1ccc(-c2nn(-c3ccccc3)cc2/C=N/Nc2ccc(S(N)(=O)=O)cc2[N+](=O)[O-])cc1OC	27	10	58*	-66*	-31	-18
O=C(NCCCn1ccnc1)C1CCN(S(=O)(=O)c2ccc(F)cc2)CC1	-6	11	-14	0	86*	-7
O=C(NCCCN1CCOCC1)c1cc(-c2cccs2)on1	-51	-167	-70	3	-73	-58
O=C(COc1ccc(Cl)cc1)Nc1nc(-c2ccncc2)cs1	2	0	6	-29	5	23
COc1ccc(C(=O)N2CCN(c3ncnc4c(-c5ccccc5)nsc34)CC2)cc1	-18	-8	-7	8	16	6
O=C(N/N=C/c1ccccn1)c1[nH]c2ccc([N+](=O)[O-])cc2c1-c1ccccc1	55*	-10	-7	-12	17	54*
Cc1ccc(/C=N/Nc2cc(C)nc(NCc3ccccc3)n2)cc1	-23	-37	4	-2	-2	17
CCN(CC)c1ccc(NC2=C(Cl)C(=O)c3ccccc3C2=O)cc1	103*	96*	96*	-93*	57*	-6
CN(C)CC1CCC/C(=C\c2ccc(OC(=O)/C=C/c3ccc(Cl)c(Cl)c3)cc2)C1=O (centres undefined)	95*	8	-26	13	-22	3
Cc1ccc(/C=N/N=C2/NC(=O)C(CC(=O)Nc3ccc(Cl)cc3)S2)o1 (centres undefined)	5	21	-9	5	-23	8
O=C(NCc1ccc2c(c1)OCO2)c1cccc(F)c1	3	-19	2	0	82*	.
CCN(C(=O)c1cnc(N2CCN(c3ncccn3)CC2)c2ccccc12)c1cccc(Cl)c1	22	21	10	-5	66*	26
CC1CN(c2nc3ccccn3c(=O)c2/C=C(\C#N)C(N)=O)CC(C)O1 (centres undefined)	3	5	8	-16	91*	-22
NS(=O)(=O)c1ccc(NC(=O)c2ccc(S(=O)(=O)N3CCc4ccccc43)cc2)cc1	21	30	-10	9	33	6
CCN(CC)C(=O)COC(=O)C1=NN(c2cc(C)ccc2C)C(=O)CC1	1	6	-9	4	1	2
COc1ccc(NC(=O)N2CCN(c3nc4ccccc4n3C(C)C)CC2)cc1	-2	14	20	-4	-8	-9
CN1CCN(c2ccc(Nc3ccnc4cc(Cl)ccc34)cc2)CC1	61*	1	-49	-6	1	-10
N#CC1CN(C(c2ccccc2)c2ccccc2)C1	-1	23	0	10	-7	4
O=C(O)C1(Cc2nc3ccccc3[nH]2)CCCC1	5	9	-16	-2	-6	-17
Cc1ccccc1N=C1SC(CC(=O)Nc2ccc3ccccc3c2)C(=O)N1Cc1ccccn1 (centres undefined)	42	-30	0	4	72*	27
CCOc1ccc(NC(=S)Nc2cccc3cnccc23)cc1	-91	-87	10	-12	19	-7
c1ccc(Nc2ccnc(Nc3ccccc3)n2)cc1	-241	-255	49	-16	55*	20
CC(=O)OC1COC(N2CCc3ccccc32)C(OC(C)=O)C1OC(C)=O (centres undefined)	12	-10	9	4	61*	2
CCSc1nnc([C@H](Cc2ccccc2)NC(=O)OC(C)(C)C)o1	5	-2	8	11	-15	-13
Cc1ccc(-c2csc(=Nc3cccnc3)n2CCCn2ccnc2)cc1C	28	11	75*	-6	84*	51*
O=C1NCCN1CCNS(=O)(=O)c1ccc(F)cc1	10	21	-8	11	53*	65*
Cn1cc(C(=O)c2ccccc2C(=O)O)cc1C(=O)C(Cl)(Cl)Cl	7	10	9	-13	17	-7
